# Source: PubChem
# KCNQ2 enhance = enhances the rat KCNQ2 potassium channel. CHO-K1 KCNQ2, FluxOR thallium flux fluorescence; active compounds read high. B-score at 10 µM. 310,000 compounds, 0.54% hits;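 active = fluorescence ratio B-score at least 3 SD of library B-scores, with initial fluorescence B-score within 3 of them, cut at about 5.3 in these data; same plate scores as AID 2156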;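 also: B-score of peak minus minimum over baseline fluorescence ratio after K+ and Tl+ stimulus; positive B-score means potentiation of KCNQ2 with more thallium influx and brighter signal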
# Target sequence (O88943 whole entry, looked up): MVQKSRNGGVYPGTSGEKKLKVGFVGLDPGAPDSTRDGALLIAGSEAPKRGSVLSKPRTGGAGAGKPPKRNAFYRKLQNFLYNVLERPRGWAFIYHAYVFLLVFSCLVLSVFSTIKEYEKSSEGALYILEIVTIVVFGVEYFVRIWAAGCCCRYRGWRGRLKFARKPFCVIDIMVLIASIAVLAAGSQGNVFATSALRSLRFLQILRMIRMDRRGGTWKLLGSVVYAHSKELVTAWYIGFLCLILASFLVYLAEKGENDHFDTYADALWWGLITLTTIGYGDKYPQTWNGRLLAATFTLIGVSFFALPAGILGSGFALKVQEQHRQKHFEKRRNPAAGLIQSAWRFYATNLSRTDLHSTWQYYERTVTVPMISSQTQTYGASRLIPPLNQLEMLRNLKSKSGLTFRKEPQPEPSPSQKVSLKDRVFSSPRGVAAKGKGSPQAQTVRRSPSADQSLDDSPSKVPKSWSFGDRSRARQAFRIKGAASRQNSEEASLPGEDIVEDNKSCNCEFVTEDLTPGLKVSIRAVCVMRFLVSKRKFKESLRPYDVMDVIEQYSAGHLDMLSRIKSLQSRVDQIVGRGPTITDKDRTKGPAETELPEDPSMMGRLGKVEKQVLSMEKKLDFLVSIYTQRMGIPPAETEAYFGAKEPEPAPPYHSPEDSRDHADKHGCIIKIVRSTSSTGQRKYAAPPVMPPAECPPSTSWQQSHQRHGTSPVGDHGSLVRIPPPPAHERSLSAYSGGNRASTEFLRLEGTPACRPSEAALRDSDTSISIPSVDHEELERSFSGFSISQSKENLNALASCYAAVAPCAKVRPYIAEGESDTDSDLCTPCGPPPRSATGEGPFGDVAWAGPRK
# KCNQ2 inh = inhibitors of rat KCNQ2 potassium channel | CHO-K1 KCNQ2, FluxOR thallium flux, 20 min; active compounds read low | B-score at 10 µM | 310,000 compounds, 1.1% hits | AID 2156;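 active = fluorescence ratio B-score at most minus 3 library SDs, with starting brightness B-score within 2 library SDs, cut at about -5.5 in these data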
# Active calls of the source: *; i = inactive; . = no result shown. Only some compounds are listed: those with a hit (about 1.6% of all), similar ones and a draw of the others.
SMILES,KCNQ2 enhance,KCNQ2 inh
CCCc1cc(-c2n[nH]c(=S)n2CC(C)C)cs1,6.37*,i
C/C(CCN1CCc2nc(-c3ccccc3)c(-c3ccccc3)cc2C1)=N\O[C@@H](C)c1cc(-c2c(C)cc(C)cc2C)no1,.,i
Cc1ccc2c(c1)N(C(=O)CCC(=O)NCc1cccc(Br)c1)CC(C)O2 (stereo unspecified),-6.99,-6.99*
Cc1nnnn1/C(=C\c1ccccc1)C(=O)OCC(=O)NC1CCCCC1,-5.97,-5.97*
CC(C)c1nc(N2CCN(C(=O)c3ccccc3)CC2)c(C#N)c2c1COC(C)(C)C2,.,i
COc1ccc(-c2nc(CN(CC3CCC(=O)N3)C(C)C)c(C)o2)c(C)c1C (stereo unspecified),-6.69,-6.69*
Cc1c(Cl)cccc1-n1c(SCC(=O)NCc2ccccc2Cl)nnc1-c1ccncc1,-6.36,-6.36*
CCCCN(Cc1ccc(C(=O)N[C@H](C(=O)O)C(C)C)cc1)C(=O)C(c1ccccc1)c1ccccc1,.,i
O=[N+]([O-])c1ccc(/C=N/Nc2nc(N3CCCCC3)nc(N3CCCCC3)n2)o1,-5.56,-5.56*
Cc1ccc(C(c2nnnn2C(C)(C)C)N(Cc2ccco2)Cc2cccs2)cc1 (stereo unspecified),-6.15,-6.15*
CCn1ncc(Br)c1C(=O)Nc1ccccc1C(F)(F)F,.,i
COC(CN(C)C(=O)c1cn(C)c2ccc(S(=O)(=O)N(C)C3CCCCC3)cc2c1=O)OC,0.35,i
CCCC(=NC(C)CC)C1=C(O)CC(c2ccccc2)CC1=O (stereo unspecified),.,i
COc1ccc(NC(=O)CCNC(=O)c2ccco2)cc1Cl,.,i
CSCCC(NC(=O)c1ccc(Cl)cc1Cl)C(=O)OCC(N)=O (stereo unspecified),.,i
COC(=O)C1=C(C)NC(C)=C(C(=O)O[C@@H]2CCCN(Cc3ccccc3)C2)[C@@H]1c1cccc([N+](=O)[O-])c1,-5.78,-5.78*
Cc1ccc(-c2noc(CNS(=O)(=O)c3ccccc3)n2)cc1,0.89,i
CCC(=O)OCC(=O)Nc1ccc(OC)cc1[N+](=O)[O-],.,i
Cc1ccc(Cn2c(O)c(N=O)c3ccccc32)cc1,-6.71,-6.71*
C=C1CCN([C@@H](Cc2ccccc2)C(=O)NCc2ccc(Cl)cc2)S(=O)(=O)c2ccccc21,-6.01,-6.01*
O=C1CN(c2nc(-c3cccnc3)nc3sc4c(c23)CCCC4)CCN1,-5.68,-5.68*
CCOC(=O)c1cnc(-n2nc(C)cc2C)nc1NC,0.03,i
O=C(NCC(c1ccc(F)cc1)N1CCOCC1)c1ccc(C(=O)c2ccccc2)cc1 (stereo unspecified),2.24,i
CCOc1ccc(S(=O)(=O)N2CCCC(C(=O)N3CCOCC3)C2)cc1Cl (stereo unspecified),1.02,i
Cc1ccc(C)c(NC(=S)NNC(=O)c2sccc2C)c1,1.65,i
SMILES,KCNQ2 enhance,KCNQ2 inh
N#CC1=C(SCC(=O)NCc2ccccc2)NC(=O)CC1c1ccco1 (stereo unspecified),0.02,i
COc1ccccc1NC(=O)c1cnc(SCC(=O)NCC2CCCO2)n(C)c1=O (stereo unspecified),0.64,i
O=C(/C=C/c1ccco1)NC(=S)Nc1ccccc1N1CCCC1,.,i
CCCCNc1c(-c2ccc(SC(C)CC)cc2)nc2ccccn12 (stereo unspecified),-7.08,-7.08*
Cc1ccccc1OCC(=O)OCC(=O)Nc1cc(S(=O)(=O)N2CCCCC2)ccc1Cl,.,i
CC(=O)c1ccc(NC(=O)c2ccc(CSc3ccccc3)o2)cc1,1.07,i
CCc1nc2ccccc2c(C(=O)Nc2cccc(C)c2)c1C,.,i
O=C(c1cc(-c2ccccc2)nc2ccccc12)N1CCCc2ccccc21,.,i
Cc1cccc(C)c1OCc1cc(C(=O)N2CCN(c3ccccc3)CC2C)no1 (stereo unspecified),-7.09,-7.09*
CC1CCN(C(=O)CSc2nc3c(c(=O)n2C)SC(C)C3)CC1 (stereo unspecified),.,i
Cc1cccc(C)c1OCc1nc2ccccc2[nH]1,-5.72,-5.72*
O=C(O)CC(CNS(=O)(=O)c1ccccc1)c1ccccc1 (stereo unspecified),.,i
COC(CNC(=O)CCc1c(C)nc2c(-c3ccccc3)c(C)nn2c1C)OC,.,i
COc1ccc(C(CNC(=O)c2ccc3c(c2)C(=O)N(CCC(C)C)C3=O)N2CCOCC2)cc1 (stereo unspecified),-5.75,-5.75*
CCOC(=O)C1=C(C)NC(C)=C(C(=O)OC)C1c1cccc([N+](=O)[O-])c1 (stereo unspecified),.,i
Cc1ccc(CNC(=O)[C@@H](NC(=O)C2CCN(C(=O)[C@@H](N)CC(C)C)CC2)C(C)C)cc1,.,i
CCN1CCN(C(c2cccs2)C(C)NC(=S)NC2CCCCC2)CC1 (stereo unspecified),.,i
CCN(CC)CC#CCC(OC)(c1ccccc1)c1ccccc1,0.69,i
CCOC(=O)c1cnc2c(OC)cccc2c1Nc1ccc2c(c1)OCCO2,.,i
NC(=O)Cn1c(=O)n(Cc2ccccc2)c(=O)c2cccnc21,0.14,i
NC(N)=N/N=C/c1ccc(OCc2ccccc2Cl)cc1,-6.23,-6.23*
